“And” between values parts separate entries of the source, which are not always exact repeats. Equal values may be shown once. The panel holds about 83,000 compounds, 20% with a hit somewhere; the sample as a whole holds those more often.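 Assay: single dose, 48 h. Readout: percent growth (0 = no net growth; negative = cell death). Active: <10.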 The source made the active and inactive calls.

Our source for the growth values is PubChem BioAssay (NCI).

The test system of the test is MCF7 breast. Briefly: NCI-60 one-dose screen, 48 h (100 = growth as untreated, 0 = no growth, -100 = all killed). Particulars: 10 µM unless noted.
As for `COC(=O)C(C(=O)C(=O)Nc1c(C)cccc1C(C)(C)C)c1nc2ccc(Cl)cc2[nH]c1=O` (stereo not given), the growth is 69.9% [100 µM] (inactive) and 60.9% [100 µM] (inactive). In the case of `N#Cc1nc(C(F)(F)F)oc1N`, the growth is 66.3% [100 µM] (inactive) and 98.4% [100 µM] (inactive). For the compound `C/C(O)=C/c1nc2sc(C)c(C)c2c(=O)s1`, the growth was 10.6% [100 µM] (inactive) and 6.54% [100 µM] (active). Next, `O=C(O)CCCC(=O)Nn1c(Cc2ccc(Cl)cc2)n[nH]c1=O`: 78.3% [100 µM] (inactive) and 78.8% [100 µM] (inactive); `COc1ccc(C2c3cc4c(c(OC)c3CC3OCC(=O)C32)OCO4)cc1OC` (stereo not given): 6.05% [100 µM] (active) and -81% [100 µM] (active). `CC/C(Cl)=N\OC(=O)Nc1ccc(OC)cc1`: the growth was -75.9% [100 µM] (active) and -79.9% [100 µM] (active). The value for `C=C1C(=O)O[C@H]2C[C@@]3(C)[C@H](O)CCC(=C)[C@@H]3[C@@H](OC(C)=O)[C@H]12` was -83.4% [100 µM] (active) and -77.4% [100 µM] (active); that for `COC(=O)C(=O)C(C(=O)C(=O)Nc1ccccc1C(C)=O)c1nc2ccc(C(=O)c3ccccc3)cc2[nH]c1=O` (stereo not given) was 25.6% [100 µM] (inactive) and 2.25% [100 µM] (active); that for `N#Cc1nc(-c2cccc(-c3nc(C#N)c(N)o3)n2)oc1N` was 58.8% [100 µM] (inactive) and -19.4% [100 µM] (active). The value for `COc1ccc2c(c1)N(C(C)=O)CN1C(=O)CCC21` (stereo not given) was 86.1% [100 µM] (inactive) and 85.1% [100 µM] (inactive); that for `C=C(C)C(=O)OC1CC2(C)OC(=CC2=O)C(C)CC2OC(=O)C(=C)C12` (stereo not given) was -77.3% [100 µM] (active). Consider `COc1cc2c(cc1C1COc3cc4occc4cc3C1=O)OCO2` (stereo not given), for which the growth was 65.2% [100 µM] (inactive) and 62.9% [100 µM] (inactive). Consider `CC1CC(=O)N(N(C)C)C(C#N)(C#N)C1(C#N)C#N` (stereo not given), for which the growth is -67.7% [100 µM] (active) and -85.9% [100 µM] (active). `COc1ccc2cc1Oc1ccc(cc1)CC1c3cc(OC)c(cc3CCN1C)Oc1c(OC)c(OC)cc3c1C(C2)N(C)CC3` (stereo not given): the growth is 24.7% [75 µM] (inactive) and -97.6% [75 µM] (active). Next, `C=CC(COC(=O)C(C)(C)OC(C)=O)c1ccc(OC(=O)C(C)C)c(OC)c1` (stereo not given): -68.4% [100 µM] (active) and -69% [100 µM] (active); `N#CC1(C#N)N[C@@H](c2ccsc2)[C@H]2C(=O)N(c3ccccc3)C(=O)[C@H]21`: 22.5% [100 µM] (inactive) and 12.4% [100 µM] (inactive); `COc1cc(-c2nc(SC)nc3c2CCc2ccccc2-3)cc(OC)c1OC`: 19.3% [100 µM] (inactive) and 8.46% [100 µM] (active). Turning to `O=C1c2cccnc2-c2nccc3ccnc1c23`, the growth is -90.9% [100 µM] (active) and -100% [100 µM] (active). The value for `COC(=O)c1cnn2c1n[n+]([O-])c1ccccc12` was 68.2% [100 µM] (inactive) and 11.8% [100 µM] (inactive). Next, `COc1ccc2c(=O)c(-c3cc4c(cc3OC)OCO4)coc2c1`: 74% [100 µM] (inactive) and 47.3% [100 µM] (inactive). With `NC(N)=Nc1ccc(CC(N)C(=O)O)cc1` (stereo not given), the growth is 93.7% [12.5 µM] (inactive) and 76.9% [12.5 µM] (inactive).

On to `CC(=N/N=C/c1ccccn1)/C(C)=N/N=C(C)/C(C)=N/N=C(C)/C(C)=N/N=C(C)/C(C)=N\N=C\c1ccccn1`, for which the growth is 84.9% [100 µM] (inactive) and 89.9% [100 µM] (inactive). Next, `COC(=O)C(=O)C(C(=O)C(=O)Nc1ccc(Cl)c(Cl)c1)c1nc2ccc(C(=O)c3ccccc3)cc2[nH]c1=O` (stereo not given): 32.4% [100 µM] (inactive) and 5.18% [100 µM] (active); `COc1ccc2nc(NC(=O)/C(C#N)=C/c3ccccc3)sc2c1`: 4.79% [100 µM] (active) and 1.62% [100 µM] (active); `NNc1[nH]c(=S)[nH]c1C(N)=O`: 98.4% [100 µM] (inactive) and 70.9% [100 µM] (inactive).
